Screening data as filed in PubChem.
Shh pathway inh – blocks Sonic Hedgehog signaling; 2.1% of 22,000 active; Shh-LIGHT2 Gli-luciferase reporter, 30 h; AID 2313; inhibition, % (concentration not given with the values);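 active = mean inhibition across valid replicates above about 65%, limit read from the data; inconclusive = mean under the limit, yet half or more replicates past it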;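 also: pathway switched on by Shh-conditioned medium diluted 1 in 25 in low serum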
NOMO-1 viab – STK33 inhibitor candidate reducing NOMO-1 cell viability; NOMO-1 AML viability, CellTiter-Glo luminescence, 72 h; 7.5% of 37,000 active; inhibition, % (no concentration beside the values); in the data active = inhibition above about 80%; inconclusive = no clear call, values can overlap the other calls
PD-1 reverse act – activators reversing PD-1 mediated T-cell inhibition | primary human CD4 T cells, PD-L1 beads, CellTiter-Glo 96 h | activation, % (concentration not given with the values) | 29,000 tested, under 10 active | AID 2316; call rule not given here;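 also: 0% = median vehicle wells and 100% = positive control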
Numbers without * were called inactive. Shown are actives, neighbours in structure and some others; about 7.7% of the full set was active somewhere.

Cc1cc(C)c(C(=O)Nc2ccc(S(=O)(=O)Nc3cc(C)nc(C)n3)cc2)c(C)c1 was read as NOMO-1 viab -11 and PD-1 reverse act 4.
For Cc1c(/C=C2\SC(c3ccccc3)=NC2=O)c(=O)n(-c2ccccc2)n1C the results were Shh pathway inh -25, NOMO-1 viab 11 and PD-1 reverse act 0.
For c1coc(-c2nn3c(C4COc5ccccc5O4)nnc3s2)c1 (configuration not stated) the results were NOMO-1 viab 16 and PD-1 reverse act -1.
Screening Cc1noc(C)c1NC(=O)Nc1cccc2c1O[C@H](CN(C)Cc1ccc(-c3ccccc3)cc1)[C@@H](C)CN([C@H](C)CO)C2=O returned Shh pathway inh -27, NOMO-1 viab 111* and PD-1 reverse act -3.
For Cc1ccc(S(=O)(=O)N(C)C[C@H]2Oc3ccc(NC(=O)Nc4ccc5c(c4)OCO5)cc3CC(=O)N([C@@H](C)CO)C[C@H]2C)cc1 the results were Shh pathway inh inconclusive, NOMO-1 viab 48 and PD-1 reverse act -1.
`C[C@@H]1CN([C@H](C)CO)C(=O)c2cccc(NC(=O)Nc3ccc(C(F)(F)F)cc3)c2O[C@@H]1CN(C)Cc1ccc(Oc2ccccc2)cc1` gave Shh pathway inh -3 and NOMO-1 viab 107*.
Screening COc1ccc(-c2cc(C)nc(SCC(=O)N3c4ccccc4Sc4ccccc43)n2)cc1 returned NOMO-1 viab -16 and PD-1 reverse act 5.
CNC(=O)CN(C#N)c1nc(C)cc(C)n1 was read as NOMO-1 viab -3 and PD-1 reverse act 3.
For CCc1ccc(N2NC(=O)C(=C(C)C)C2=O)cc1 the results were Shh pathway inh 6, NOMO-1 viab 33 and PD-1 reverse act 6.
CSc1ncc(Cl)c(C(=O)Nc2sc3c(c2C(=O)NCCc2ccccc2)CCC3)n1 was read as NOMO-1 viab 19 and PD-1 reverse act 1.
For Cc1ccc(S(=O)(=O)N(C)c2ccc(C(=O)Nc3cccc(N(C)S(C)(=O)=O)c3)cc2)cc1 the results were NOMO-1 viab 35 and PD-1 reverse act -2.
C[C@@H]1CN([C@@H](C)CO)C(=O)c2cccc(NC(=O)c3cnccn3)c2O[C@@H]1CN(C)Cc1ccc(C(=O)Nc2ccccc2N)cc1 was read as NOMO-1 viab 129* and PD-1 reverse act -3.
C[C@@H]1CN([C@H](C)CO)C(=O)c2cc(NS(=O)(=O)c3ccc(F)cc3)ccc2O[C@H]1CN(C)Cc1ccc(Oc2ccccc2)cc1 was read as NOMO-1 viab 114*.
For C[C@H]1CN([C@@H](C)CO)C(=O)c2cccc(NC(=O)c3nc4ccccc4s3)c2O[C@H]1CN(C)Cc1ccc(C(F)(F)F)cc1 the results were Shh pathway inh -4, NOMO-1 viab 50 and PD-1 reverse act -3.
`Cc1cc2nn(-c3ccc(F)cc3)nc2cc1NC(=O)COc1ccc(Br)cc1` gave NOMO-1 viab 0.
COC(=O)COc1c(Br)cc(C2C3=C(CCCC3=O)NC3=C2C(=O)CCC3)cc1OC was read as NOMO-1 viab 3 and PD-1 reverse act 4.
Screening CCc1nc(SCC(=O)N2CCCc3ccccc32)n[nH]1 returned NOMO-1 viab 13 and PD-1 reverse act 3.
C[C@H]1CN([C@@H](C)CO)C(=O)c2cccc(NC(=O)c3nc4ccccc4s3)c2O[C@H]1CN(C)Cc1ccc(C(=O)Nc2ccccc2N)cc1 was read as NOMO-1 viab 127* and PD-1 reverse act -2.
For CC(=O)c1cccc(NC(=O)CSc2ncnc3sc(C)c(C)c23)c1 the results were NOMO-1 viab 30 and PD-1 reverse act -2.
For C[C@H]1CN([C@@H](C)CO)C(=O)c2cccc(NC(=O)NC3CCCCC3)c2O[C@H]1CN(C)S(=O)(=O)c1ccc(F)cc1 the results were Shh pathway inh 103*, NOMO-1 viab 34 and PD-1 reverse act 1.
Screening O=C(O)[C@H]1O[C@@H](Oc2cc(O)c3c(=O)c(-c4ccc(O)cc4)coc3c2)[C@H](O)[C@@H](O)[C@@H]1O returned Shh pathway inh -27, NOMO-1 viab 108* and PD-1 reverse act 0.
`CCOc1ccc(NC(=O)CCNC(=O)c2cn(-c3cccc(OC)c3)c(=O)c3ccccc23)cc1` gave Shh pathway inh 25, NOMO-1 viab 8 and PD-1 reverse act -3.
Screening C[C@@H]1CN([C@@H](C)CO)C(=O)c2cc(NC(=O)Nc3ccc(C(F)(F)F)cc3)ccc2O[C@@H]1CN(C)CC1CCCCC1 returned Shh pathway inh 30, NOMO-1 viab 118* and PD-1 reverse act -7.
Screening C[C@@H]1CN([C@H](C)CO)C(=O)Cc2cc(NC(=O)Cc3ccccc3)ccc2O[C@@H]1CN(C)Cc1ccc(Cl)c(Cl)c1 returned Shh pathway inh 26, NOMO-1 viab 127* and PD-1 reverse act -4.
For COc1ccc(S(=O)(=O)Nc2ccc3c(c2)C(=O)N([C@H](C)CO)C[C@@H](C)[C@@H](CN(C)Cc2ccc(C(=O)Nc4ccccc4N)cc2)O3)cc1 the results were NOMO-1 viab 108* and PD-1 reverse act 0.
Cc1ccc(N(CC(=O)Nc2ccccc2F)S(C)(=O)=O)cc1Cl was read as NOMO-1 viab 9 and PD-1 reverse act 0.
OCCN(CCO)c1nc(-c2ccccc2)nc2sc(-c3ccccc3)cc12 was read as NOMO-1 viab inconclusive and PD-1 reverse act -5.
Screening COC(=O)C1=CN(C2CC2)C=C(C(=O)OC)C1c1ccccc1 returned Shh pathway inh 9, NOMO-1 viab 48 and PD-1 reverse act -1.
Screening COc1ccccc1NC(=O)C1=C(C)Nc2ncnn2C1c1ccccc1OCc1ccccc1 (configuration not stated) returned NOMO-1 viab 20 and PD-1 reverse act -1.
C[C@H]1CN([C@@H](C)CO)C(=O)c2cc(NC(=O)CCCCCC(=O)Nc3ccccc3N)ccc2O[C@@H]1CN(C)Cc1ccncc1 was read as NOMO-1 viab 19 and PD-1 reverse act 0.
C[C@@H]1CN([C@H](C)CO)C(=O)c2cc(NS(=O)(=O)c3ccc(F)cc3)ccc2O[C@@H]1CN(C)Cc1ccc(Oc2ccccc2)cc1 was read as NOMO-1 viab 86* and PD-1 reverse act -1.
Cc1ccc(NC(=O)c2cc(=O)[nH]c(=O)[nH]2)cc1 was read as Shh pathway inh -20, NOMO-1 viab -2 and PD-1 reverse act 2.
For C[C@@H]1CN([C@H](C)CO)C(=O)c2cc(NC(=O)Nc3ccc(F)cc3)ccc2O[C@@H]1CN(C)C(=O)Nc1ccc(C(F)(F)F)cc1 the results were Shh pathway inh -5, NOMO-1 viab 48 and PD-1 reverse act -2.
`CC(=O)N[C@H]1[C@H](O[C@H]2CC[C@@]3(C)C(CC[C@]4(C)C3CC=C3[C@@H]5CC(C)(C)CC[C@]5(C(=O)O)CC[C@]34C)C2(C)C)O[C@H](CO[C@@H]2OC[C@H](O)[C@H](O)[C@H]2O[C@@H]2OC[C@H](O)[C@H](O)[C@H]2O)[C@@H](O)[C@@H]1O` (some centres not stated) gave Shh pathway inh 109*, NOMO-1 viab 120* and PD-1 reverse act -13.
`O=C(COC(=O)c1c(C(F)(F)F)cccc1C(F)(F)F)c1ccc(Cl)cc1` gave Shh pathway inh -2, NOMO-1 viab 111* and PD-1 reverse act -7.
Screening CC(C)CC(NC(=O)Nc1cccc2ccccc12)C(=O)O (configuration not stated) returned Shh pathway inh -31, NOMO-1 viab 8 and PD-1 reverse act 0.
Screening C=CC(C)(C)c1c2c(c(O)c3c(=O)c4ccc(O)c(O)c4oc13)C=CC(C)(C)O2 returned Shh pathway inh 93* and NOMO-1 viab 107*.
COc1ccc(NC(=O)C(C)Oc2cc(C)c(Cl)c(C)c2)c([N+](=O)[O-])c1 (configuration not stated) was read as NOMO-1 viab 6 and PD-1 reverse act 0.
Screening C=C1C(=O)O[C@H]2C[C@@H](C)[C@@H]3CCC(=O)[C@@]3(C)C[C@H]12 returned Shh pathway inh -7, NOMO-1 viab 117* and PD-1 reverse act -7.
For COC(=O)C[C@H]1C(C)(C)C2(Cl)O[C@@]34CC2C(=O)[C@]1(C)C3CC[C@]1(C)C4=CC(=O)O[C@H]1c1ccoc1 (some centres not stated) the results were Shh pathway inh 8 and NOMO-1 viab 101*.
Screening O=C(CSc1nc2ccccc2nc1N1CCCC1)Nc1ccccc1 returned Shh pathway inh -26, NOMO-1 viab 43 and PD-1 reverse act -2.
`Cc1ccc(Nc2nc(Oc3ccc(=O)[nH]n3)nc(N3CCOCC3)n2)cc1` gave NOMO-1 viab 21.
CC12CCC3c4ccc(OC(=O)c5ccccc5)cc4CCC3C1CCC2O (configuration not stated) was read as Shh pathway inh -9 and NOMO-1 viab 30.
Screening COC(=O)c1ccccc1NC(=O)CC1Sc2ccc(C(F)(F)F)cc2NC1=O (configuration not stated) returned NOMO-1 viab 20 and PD-1 reverse act 1.
